Data taken from PubChem BioAssay AID1645856 (Buhrlage Lab, Dana-Farber Cancer Institute and Novartis …, 2021).
Screen size: about 47,000 compounds; about 510 (1.1%) were called active. The list comes from a sample in which actives are over-represented; it also holds similar structures and randomly drawn compounds. A number with no mark means an inactive call. Rule as the data show it: active = inhibition above about 30%; inactive = the rest.

Each compound was assayed against Ubiquitin carboxyl-terminal hydrolase 10 (Homo sapiens) (UniProt Q14694) (assay: blocks human USP10 ubiquitin-rhodamine cleavage (AID 1645856)). Conditions: purified USP10, Ub-rhodamine fluorescence, 60 min; at 20 µM; active compounds read high.
Chain of Ubiquitin carboxyl-terminal hydrolase 10 (Homo sapiens) (Q14694 whole entry, looked up): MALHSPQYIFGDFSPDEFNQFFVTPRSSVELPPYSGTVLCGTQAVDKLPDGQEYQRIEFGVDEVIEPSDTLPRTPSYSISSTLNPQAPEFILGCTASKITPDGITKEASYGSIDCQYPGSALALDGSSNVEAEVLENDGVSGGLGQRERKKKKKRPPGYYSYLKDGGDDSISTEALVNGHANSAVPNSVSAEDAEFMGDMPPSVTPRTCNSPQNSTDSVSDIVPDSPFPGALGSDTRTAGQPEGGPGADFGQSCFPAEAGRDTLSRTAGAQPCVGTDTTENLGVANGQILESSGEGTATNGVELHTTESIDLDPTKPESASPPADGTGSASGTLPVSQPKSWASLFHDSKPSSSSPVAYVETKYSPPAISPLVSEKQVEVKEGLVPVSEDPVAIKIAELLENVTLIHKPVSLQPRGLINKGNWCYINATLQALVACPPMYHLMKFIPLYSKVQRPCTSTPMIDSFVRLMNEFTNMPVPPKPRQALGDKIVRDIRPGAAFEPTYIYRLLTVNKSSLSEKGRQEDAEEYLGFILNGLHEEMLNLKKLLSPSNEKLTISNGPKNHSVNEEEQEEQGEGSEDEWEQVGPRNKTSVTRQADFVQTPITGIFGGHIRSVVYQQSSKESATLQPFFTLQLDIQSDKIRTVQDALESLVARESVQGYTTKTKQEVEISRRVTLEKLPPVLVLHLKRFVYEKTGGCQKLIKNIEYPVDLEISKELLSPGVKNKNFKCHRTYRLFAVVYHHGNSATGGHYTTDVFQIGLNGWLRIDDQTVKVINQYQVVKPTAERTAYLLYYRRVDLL
O=C(COC(=O)C(Cc1c[nH]c2ccccc12)NC(=O)c1ccccc1Cl)c1ccccc1F (stereo not given) was tested, and the inhibition was 6.57%.
In the case of COc1cccc(O[C@@H]2C[C@@H](NC(=O)c3ncoc3C)[C@H](O)[C@H]2O)c1, the inhibition is reported as -1.35%.
Compound Cc1ncccc1Oc1nccnc1C1CCNCC1 has an inhibition of 0.116%.
With COc1ccc(N2CC(c3nnc(NC(=O)CCc4ccccc4)s3)CC2=O)cc1 (stereo not given) the inhibition was 30.4% (active).
With COc1ccc(NC(=O)CC2C(=O)NCCN2C(=O)Nc2ccc(F)cc2)cc1 (stereo not given) the inhibition was -0.861%.
In the case of Cc1nc2c(c(C)c1CCC(=O)Nc1ccccc1F)c(=O)n(C)c(=O)n2C, the inhibition is reported as 32.5% (active).
In the case of COc1ccc(CC(=O)N2CCC3(C2)C(=O)N(C)c2ccccc23)cc1 (stereo not given), the inhibition is reported as -4.15%.
For COc1cccc(C(O)c2ncc(-c3ccc4ccccc4c3)[nH]2)c1 (stereo not given), the inhibition was -5.14%.
In the case of COc1ccc(Nc2cc(C(=O)N3CCC4(CC3)OCCO4)c3ccccc3n2)cc1, the inhibition is reported as -0.645%.
With Cc1cccc(-n2c3c(c(=O)[nH]c2=O)CN(Cc2ccco2)CN3)c1C the inhibition was -1.97%.
Cc1cccc(-c2nnc(-c3cccc(S(=O)(=O)N4CCCC4)c3)o2)c1 was tested, and the inhibition was 3.94%.
O=C(NC1CCCC1)c1ccc(N2CCOc3ccccc32)s1 showed an inhibition of 0.616%.
CCc1nc2cc(N3CCC(C(=O)N4CCN(CC)CC4)CC3)cnc2nc1CC was tested, and the inhibition was -3.73%.
With CNC(=O)N1C[C@H]2C[C@H](C(=O)Nc3ccc4c(c3)OCO4)[C@@H](C1)O2 the inhibition was -1.52%.
Work on CC1CCN(C(=O)C2CCN(C(=O)c3ccc4c(c3)nnn4C3CCCC3)CC2)CC1 yielded an inhibition of -0.291%.
Work on Cc1cc(=O)n(CC(=O)NCc2ccccc2)c(N2CCCC2)n1 yielded an inhibition of -2.48%.
O=S(=O)(c1cc(-c2nnc(C3CC3)o2)co1)N1CCCCC1 was tested, and the inhibition was -3.39%.
With Cc1c(-c2nnc(-c3ccccn3)o2)nnn1-c1ccccc1Cl the inhibition was 1.56%.
Cc1ccc(N2CC(C(=O)N3CCC(C(=O)Nc4ccc(F)cc4F)CC3)CC2=O)cc1 (stereo not given) was tested, and the inhibition was -5.34%.
Work on Cc1noc(C)c1COc1cccc(C(=O)NC(C)c2cc3ccccc3o2)c1 (stereo not given) yielded an inhibition of -0.528%.
Compound CC1=C(C(=O)OCCOc2ccccc2)C(c2ccccc2OC(C)C)NC(=O)N1 (stereo not given) has an inhibition of 5.16%.
Compound CC(=O)N1CCc2cc(C(O)CN3CCN(c4ccccc4)CC3)ccc21 (stereo not given) has an inhibition of 1.48%.
Work on Cc1ccc(S(=O)(=O)N2CCC(c3nc(C(=O)N(C)C)c(C)o3)CC2)cc1C yielded an inhibition of -0.0972%.
Compound Cc1ccc(C2c3[nH]c4ccccc4c3C[C@H]3C(=O)N(c4ccccc4C(=O)NC4CCCCC4)C(=O)N23)cc1 (stereo not given in full) has an inhibition of -9.46%.
Compound C/C=C(\Cl)C1=CC(=O)[C@]23C[C@H]2[C@@]2(C)CO[C@@]1(O)[C@@]3(O)O2 has an inhibition of -13.4%.
Work on CS(=O)(=O)c1ccc(-n2cc(-c3ccncn3)cn2)cc1 yielded an inhibition of -1.57%.
For O=C(Cn1cc(S(=O)(=O)N2CCOCC2)ccc1=O)Nc1ccc(F)c(F)c1, the inhibition was 2.08%.
CC1(C(=O)NC2CCCCCC2)Cc2ccccc2C(=O)N1C1CCCCC1 (stereo not given) showed an inhibition of 3.98%.
In the case of Nc1ccc(C(=O)OCC(=O)NC2CCCc3ccccc32)cc1[N+](=O)[O-] (stereo not given), the inhibition is reported as 31.8% (active).
COC(=O)C1CCN(C(=O)CC[C@H]2CNC(=O)[C@@H]3[C@@H](CCN3Cc3ccc(C)cc3)N2C)CC1 was tested, and the inhibition was 1.61%.
COC(=O)COc1cccc2c(=O)n(CC(=O)N3CCc4ccccc43)ccc12 gave an inhibition of 2.69%.
For COc1ccc(OC)c(NC(=O)CN2CCc3ccccc32)c1, the inhibition was 0.258%.
Compound O=C(Cn1cccc(-c2nc(-c3ccccc3)no2)c1=O)Nc1ccccc1F has an inhibition of -5.7%.
Work on O=C1CC(c2ccc(OCc3ccccc3)cc2)c2sccc2N1 (stereo not given) yielded an inhibition of 2.63%.
COc1ccc(NS(=O)(=O)c2cc(NC(=O)COc3ccccc3F)ccc2OC)cc1 gave an inhibition of 3.65%.
For Cc1ccc(CNC(=O)CCCn2c(=O)c3sccc3n(CC(=O)OCc3ccccc3)c2=O)cc1, the inhibition was 53.7% (active).
With C=C1CCC2[C@](C)(CCC[C@]2(C)C(=O)OC)[C@H]1CCc1ccoc1C[N+](C)(C)Cc1ccccc1 (stereo not given in full) the inhibition was -1.66%.
Compound CCN1C(=O)[C@H]2CN(CCOC)C[C@H]2C12CCN(C(=O)Nc1ccccc1)CC2 has an inhibition of 0.649%.
Compound COc1cccc(NC(=O)c2nn(-c3ccc(F)cc3)c(OC)cc2=O)c1 has an inhibition of 0.262%.
In the case of O=C1CCCC2=C1C(c1ccc(C(=O)O)cc1)n1ncc(C(=O)Nc3ccc(F)cc3)c1N2 (stereo not given), the inhibition is reported as -5.67%.
In the case of COc1cnc(CSc2ccccc2)cc1OCC(=O)Nc1ccc2c(c1)OCO2, the inhibition is reported as 0.813%.
With CN(C)c1nc(C2CCN(C(=O)c3ccccc3)CC2)cn2nccc12 the inhibition was -1.26%.
CCOc1cccc(C2CC(=O)Nc3c2c(C)nn3-c2nncc(-c3ccc(F)cc3)n2)c1 (stereo not given) gave an inhibition of 4.17%.
For C=C1CCC2[C@](C)(CCC[C@]2(C)C(=O)OC)[C@H]1CCc1ccoc1CNCC(=O)O (stereo not given in full), the inhibition was 3.42%.
Work on COc1ccc(C2CC(=O)c3cnc(NCC4CCCO4)nc3C2)cc1 (stereo not given) yielded an inhibition of -0.196%.
With c1ccc(OCCn2nc(C3CCN(C4CCOCC4)CC3)c3nccnc32)cc1 the inhibition was -0.0392%.
With Cc1ccc(-n2cc(-c3noc(C(=O)Nc4ccc(F)cc4C)n3)nn2)cc1 the inhibition was 76.1% (active).
For COc1ccc(-c2noc(-c3ccc(N(C)Cc4ccco4)nn3)n2)cc1, the inhibition was 0.989%.
In the case of CN1c2ccccc2O[C@@H]2CC[C@@H](NC(=O)Cn3cccn3)[C@@H](O)[C@@H]21, the inhibition is reported as 0.781%.
With CS(=O)(=O)N1Cc2ccccc2OC2(CCCNC2)C1 (stereo not given) the inhibition was -0.607%.
Cc1cc(Cl)cc(C)c1OCC(=O)NC1CCCc2ccccc21 (stereo not given) gave an inhibition of -1.09%.
O=S1(=O)C=C(CSCCO)c2cc(Cl)ccc21 gave an inhibition of -1.29%.
For COc1ccc(CNC2C3=C(CCCC3)C(=O)N2CCc2ccc(Cl)cc2)cc1 (stereo not given), the inhibition was -0.147%.
Compound CNc1ccc(-c2noc([C@@H]3CCCN3C3CCN(C)CC3)n2)cn1 has an inhibition of -0.38%.
Work on O=C(Nc1cccc(Cl)c1)N(Cc1ccccc1)CC1CC=CCC1 (stereo not given) yielded an inhibition of 16.3%.
For N#Cc1ccc(NC(=O)Nc2cccn(Cc3ccccc3F)c2=O)cc1, the inhibition was 42.6% (active).
CC(C)Cn1cnc2nc(CSc3ccccc3NC(=O)Nc3ccccc3)cc(=O)n21 showed an inhibition of 2.5%.
For Oc1cccc2nc3c(O)cccc3nc12, the inhibition was 41.5% (active).
Work on Cc1nn(-c2cccc(Cl)c2)c2c1C(C(=O)c1ccc3c(c1)OCCO3)CC(=O)N2 (stereo not given) yielded an inhibition of -1.54%.
O=C(Nc1nnc(-c2cccc([N+](=O)[O-])c2)o1)C1CCN(S(=O)(=O)c2ccc3c(c2)CCC3)CC1 was tested, and the inhibition was 46.7% (active).
With CO[C@@H](/C(C)=C/C=C/C(C)=C/c1coc(C)n1)[C@@H](C)[C@@H]1C[C@H](O)[C@@]2(C)O[C@@H]2/C=C/[C@@H](C)[C@H](O)C[C@H](CC(=O)O)C/C=C/C(=O)O1 the inhibition was -8.33%.
In the case of COc1ccc(C(O)Cc2nc3ccccc3n2Cc2ccc(Cl)cc2)cc1 (stereo not given), the inhibition is reported as 1.15%.
Compound O=C(CN(Cc1ccccc1Cl)S(=O)(=O)c1ccccc1F)NC(c1ccccc1)c1ccccc1 has an inhibition of 6.49%.
Work on Cc1noc(-c2cccn(Cc3cc(F)ccc3F)c2=O)n1 yielded an inhibition of 1.28%.
CCC(C(=O)NC1CCCC1)N(C(=O)Cn1nnc(-c2ccc(C)cc2)n1)c1cccc(O)c1 (stereo not given) was tested, and the inhibition was 1.22%.
For O=C(CNC1CCCc2ccccc21)Nc1cc(S(=O)(=O)N2CCCCC2)ccc1Cl (stereo not given), the inhibition was 1.62%.
In the case of Cc1ccccc1CNC(=O)Cn1c(=O)ccn(Cc2ccc(F)cc2)c1=O, the inhibition is reported as 0.832%.
Work on Cc1ccc(CC(=O)N2CCN(C(=O)c3cc(-c4ccccn4)n[nH]3)CC2)cc1 yielded an inhibition of -1.22%.
Cc1cc(-c2ccccc2C(=O)O)nc(C2CCCNC2)n1 (stereo not given) gave an inhibition of 1.65%.
CCN1C(=O)[C@H]2CN(C(C)=O)C[C@H]2C12CCN(C(=O)NCCc1ccc(OC)cc1)CC2 gave an inhibition of 0.803%.
With COc1cc(Cl)c(C)cc1Nc1ncnc2sccc12 the inhibition was -4.4%.
Cc1cccc(Nc2nc(N3CCOCC3)nc3c2cnn3C)c1 was tested, and the inhibition was -3.81%.
Compound O=C(NCc1cccnc1N1CCCCC1)c1nc2n(n1)-c1ccccc1S(=O)(=O)N2 has an inhibition of 17.3%.
Compound COc1cccc(C2c3[nH]c4ccccc4c3C[C@@H]3C(=O)N(CC4CCCO4)CC(=O)N23)c1 (stereo not given in full) has an inhibition of -6.67%.
In the case of Cc1ccc(CC(=O)Nc2nnc(C3CC(=O)N(c4ccc(C)c(C)c4)C3)s2)cc1 (stereo not given), the inhibition is reported as 15.3%.
For O=C(c1ccccc1)c1ccc(NC2CCCc3ccccc32)c([N+](=O)[O-])c1 (stereo not given), the inhibition was -3.29%.
Compound Cc1cccc(NS(=O)(=O)c2ccc3nnc(C)n3c2)c1 has an inhibition of -2.24%.
CCc1cccc(C)c1NC(=O)CSc1nc2c(c(=O)[nH]1)CCCC2 was tested, and the inhibition was 0.855%.
Compound O=S(=O)(Cc1ccccc1)N1CCC2(CCN(Cc3cccc(F)c3)C2)C1 (stereo not given) has an inhibition of -2.23%.
Work on CC1(C(N)=O)CN(Cc2ccnc(N3CCCC3)n2)CCO1 (stereo not given) yielded an inhibition of -2.23%.
CN1Cc2cccc(C(=O)N(C)c3nc4c(s3)CCc3occc3-4)c2C1=O gave an inhibition of -0.411%.
Cc1cc(O)c(=O)cc2c1C[C@H]1CC(C)(C)/C=C/C[C@@]3(C)Oc4cc(=O)c(O)cc(C)c4C[C@@H]3C[C@H](O)[C@]1(C)O2 was tested, and the inhibition was 39.9% (active).
Cc1ccc(C(=O)Nc2nc3c(s2)CCC3C(=O)NCc2ccncc2)cc1 (stereo not given) was tested, and the inhibition was -7.71%.
Work on CCOc1c(C)cnc2c1c(=O)n(CC(=O)N1CCC(C)CC1)c(=O)n2C yielded an inhibition of -3.58%.
In the case of CC(c1ccncc1)n1nccc1NC(=O)c1cccnc1Sc1ccccc1 (stereo not given), the inhibition is reported as -7.87%.
